# Data from the supplement of paper PMC8728848.
# Shown is part of a subset that was picked to be rich in the strongest signals.
# Assays:
# Experiment in all cases: glycan array binding signal (z-score within array); higher = stronger binding
# Conditions in all cases: glycan notation: IUPAC condensed, linker removed
# [1] = biological target: Fuc(a1-2)Gal(b1-3)GalNAc(b1-3)Gal
# Summary of the method: (§1)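 Glycan array data came from 3228 arrays in the Consortium for Functional Glycomics database, and only arrays with an available protein sequence were kept. Glycan names were put into IUPAC-condensed notation, and columns mapping to the same glycan were averaged. The binding signal is a within-array Z-score, averaged across arrays of one protein sequence run at different concentrations or buffers and across linkers. A negative Z-score can be read as non-binding.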
# [2] = biological target: Fuc(a1-2)Gal(b1-3)GlcNAc(b1-3)[Gal(b1-4)GlcNAc(b1-6)]Gal(b1-4)Glc
# Summary of the method: as §1
# [3] = biological target: Fuc(a1-2)Gal(b1-4)GlcNAc6S
# Summary of the method: as §1
# [4] = biological target: Fuc(a1-2)Gal(b1-4)[Fuc(a1-3)]GlcNAc(b1-2)Man(a1-3)[Fuc(a1-2)Gal(b1-4)[Fuc(a1-3)]GlcNAc(b1-2)Man(a1-6)]Man(b1-4)GlcNAc(b1-4)[Fuc(a1-6)]GlcNAc
# Summary of the method: as §1
# [5] = biological target: Fuc(a1-2)Gal6S(b1-3)GlcNAc6S
# Summary of the method: as §1
# [6] = biological target: Fuc(a1-2)[Gal(a1-3)]Gal(b1-3)GlcNAc
# Summary of the method: as §1
# [7] = biological target: Fuc(a1-2)[Gal(a1-3)]Gal(b1-4)GlcNAc
# Summary of the method: as §1
# [8] = biological target: Fuc(a1-2)[Gal(a1-3)]Gal(b1-4)GlcNAc(b1-6)GalNAc
# Summary of the method: as §1
# [9] = biological target: Fuc(a1-3)[Gal(b1-4)]Glc6S
# Summary of the method: as §1
# [10] = biological target: Fuc(a1-3)[Gal(b1-4)]GlcNAc(b1-6)GalNAc
# Summary of the method: as §1
# [11] = biological target: Fuc(a1-3)[Gal3S(b1-4)]Glc
# Summary of the method: as §1
# [12] = biological target: Gal(a1-3)Gal(b1-4)GlcNAc(b1-2)Man
# Summary of the method: as §1
# [13] = biological target: Gal(b1-3)GlcNAc
# Summary of the method: as §1
# [14] = biological target: Gal(b1-3)GlcNAc(a1-3)Gal(b1-4)GlcNAc
# Summary of the method: as §1
# [15] = biological target: Gal(b1-3)GlcNAc(b1-2)[Gal(b1-3)GlcNAc(b1-6)]Man(a1-6)[Gal(b1-3)GlcNAc(b1-2)Man(a1-3)]Man(b1-4)GlcNAc(b1-4)GlcNAc
# Summary of the method: as §1
# [16] = biological target: Gal(b1-3)GlcNAc(b1-3)Gal(b1-4)GlcNAc(b1-2)[Gal(b1-3)GlcNAc(b1-3)Gal(b1-4)GlcNAc(b1-6)]Man(a1-6)[Gal(b1-3)GlcNAc(b1-3)Gal(b1-4)GlcNAc(b1-2)Man(a1-3)]Man(b1-4)GlcNAc(b1-4)[Fuc(a1-6)]GlcNAc
# Summary of the method: as §1
# [17] = biological target: Gal(b1-3)[Fuc(a1-4)]GlcNAc(b1-2)Man
# Summary of the method: as §1
# [18] = biological target: Gal(b1-3)[Fuc(a1-4)]GlcNAc(b1-3)Gal(b1-3)[Fuc(a1-4)]GlcNAc
# Summary of the method: as §1
# [19] = biological target: Gal(b1-4)GlcNAc(b1-2)Man(a1-3)[Man(a1-6)]Man(b1-4)GlcNAc(b1-4)GlcNAc
# Summary of the method: as §1
# [20] = biological target: Gal3S(b1-4)[Fuc(a1-3)]Glc6S
# Summary of the method: as §1
# [21] = biological target: Gal3S4S(b1-4)GlcNAc
# Summary of the method: as §1
# [22] = biological target: Gal3S6S(b1-4)GlcNAc
# Summary of the method: as §1
# [23] = biological target: Gal6S(b1-3)GlcNAc
# Summary of the method: as §1
# [24] = biological target: Gal6S(b1-3)GlcNAc6S
# Summary of the method: as §1
# [25] = biological target: Gal6S(b1-4)GlcNAc6S
# Summary of the method: as §1
# [26] = biological target: GalNAc(a1-3)Gal
# Summary of the method: as §1
# [27] = biological target: GalNAc(b1-3)Gal(a1-6)Gal(b1-4)Glc
# Summary of the method: as §1
# [28] = biological target: GlcNAc(a1-3)Gal(b1-4)GlcNAc
# Summary of the method: as §1
# [29] = biological target: GlcNAc(a1-4)Gal(b1-3)GlcNAc
# Summary of the method: as §1
# [30] = biological target: GlcNAc(a1-4)Gal(b1-4)GlcNAc(b1-3)Gal(b1-4)[Fuc(a1-3)]GlcNAc(b1-3)Gal(b1-4)[Fuc(a1-3)]GlcNAc
# Summary of the method: as §1
binder,measurement,setting,value
Epa3to2 (Candida glabrata) (protein) MGSSHHHHHHSSGLVPRGSHMKRELSSQNPFGYPIGCSPQDVAIIPGLTMELYSYPIVSGTPPNCYDASYVDPEYPRTGYLKRKMVGKSTGVTGNLNYKYSVEKACMVKYGNLPAGYNYNEPLTVSNFTMILYGYFKAQTTGLHTFFVNADDLLYINFGAGNAFDCCKREDSKTKLGEYVAYDIWHVDSSKNKVSLFLEKDLYYPIRMFFNNRDNNSSLDLSFSVNGATDQISDFSGYLYSVPDQPDTCPAHIGYDTTCR,glycan array binding signal (z-score),[1],3.03
same,glycan array binding signal (z-score),[2],1.2
same,glycan array binding signal (z-score),[3],-0.709
same,glycan array binding signal (z-score),[4],2.47
same,glycan array binding signal (z-score),[5],2.11
same,glycan array binding signal (z-score),[6],-0.392
same,glycan array binding signal (z-score),[7],-0.27
same,glycan array binding signal (z-score),[8],-0.714
same,glycan array binding signal (z-score),[9],0.316
same,glycan array binding signal (z-score),[10],-1.35
same,glycan array binding signal (z-score),[11],0.878
same,glycan array binding signal (z-score),[12],-0.911
same,glycan array binding signal (z-score),[13],-0.751
same,glycan array binding signal (z-score),[14],-0.807
same,glycan array binding signal (z-score),[15],0.52
same,glycan array binding signal (z-score),[16],0.293
same,glycan array binding signal (z-score),[17],0.761
same,glycan array binding signal (z-score),[18],-1.46
same,glycan array binding signal (z-score),[19],0.07
same,glycan array binding signal (z-score),[20],0.958
same,glycan array binding signal (z-score),[21],-0.354
same,glycan array binding signal (z-score),[22],2.42
same,glycan array binding signal (z-score),[23],0.814
same,glycan array binding signal (z-score),[24],3.65
same,glycan array binding signal (z-score),[25],2.45
same,glycan array binding signal (z-score),[26],1.49
same,glycan array binding signal (z-score),[27],1.12
same,glycan array binding signal (z-score),[28],-1.07
same,glycan array binding signal (z-score),[29],-1.92
same,glycan array binding signal (z-score),[30],2.65
